Records with an inconclusive call do not appear. The source made the active and inactive calls. Unless noted, calls follow the shape of the full dose curve.

This passage reports Potency, activity change, negative = inhibition and activity change, negative = cytotoxicity results from PubChem BioAssay (NCATS).

Assay [1] is described as follows: Primary qHTS for inhibitors of SARS-S pseudo-typed particle cell entry (AID 1479145). Also: nearly all actives have a fitted effect of over 45% in size. Also: potency is read from the fitted curve at half-maximal effect. As to activity change, negative = inhibition: % is scaled to controls: 0 for no effect and ±100 for the full control effect. As to conditions: outcome: dose series up to 57.1 µM unless noted.
The nature of assay [2]: Primary qHTS for Huh7 cytotoxicity: counterscreen for inhibitors of MERS-S pseudotyped particle cell entry (AID 1479147). As to activity change, negative = cytotoxicity: % is scaled to controls: 0 for no effect and ±100 for the full control effect. To be noted: outcome: dose series up to 57.1 µM unless noted. In general terms: In qHTS, concentration-response curves come from the screen itself.
Assay [3] is described as follows: Primary qHTS for Vero E6 cytotoxicity: counterscreen for inhibitors of SARS-S pseudo-typed particle cell entry (AID 1479150). Also: potency is read from the fitted curve at half-maximal effect. As to activity change, negative = cytotoxicity: % is scaled to controls: 0 for no effect and ±100 for the full control effect. To be noted: outcome: dose series up to 57.1 µM unless noted.
A short description of assay [4]: Primary qHTS to identify inhibitors of SARS-CoV-2 cell entry (AID 1645846). Also: nearly all actives have a fitted effect of over 45% in size. Also: potency is read from the fitted curve at half-maximal effect. As to conditions: SARS-CoV-2 pseudovirus cell entry assay, luminescence; activity change, negative = inhibition: at 57.1 µM (top of the series) unless noted. A digest of the protocol:
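Entry measured by luciferase signal 48 h after adding SARS-CoV-2-S pseudotyped MLV particles to HEK293-ACE2 cells preincubated 1 h with compounds. Normalisation: bald particles and spike particles.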

A short description of assay [5]: VSVG counterscreen qHTS to identify inhibitors of SARS-CoV-2 cell entry (AID 1645847). Also: potency is read from the fitted curve at half-maximal effect; nearly all actives have a fitted effect of over 65% in size. A digest of the protocol:
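Luminescence read after 48 h infection at 37 C with VSV-G-pseudotyped MLV particles, following 1 h compound exposure of Expi293F cells stably expressing human ACE2; scaled between bald particle and VSV-G particle wells.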
On the technique in general: The purpose of a counterscreen is to sort out artefacts and off-target activity.

Assay [6] addresses Nuclear receptor subfamily 1 group I member 3 (Homo sapiens) (UniProt Q14994). The experiment in a line: Primary qHTS for antagonist of constitutive androstane receptor (CAR) against the NCATS DSHEA and TCM libraries (AID 1794836; active = well fitted curve in the direction sought with a large enough effect;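 also: HepG2 cells stably expressing hCAR with CYP2B6 luciferase reporter stimulated by CITCO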). In a few lines:
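Antagonist mode: CAR reporter luminescence (ONE-Glo) in HepG2-CYP2B6-hCAR cells stimulated with 48 uM CITCO (final) over 24 h at 37 C, compounds titrated; viability read first by CellTiter-Fluor fluorescence.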

The nature of assay [7]: KB-8-5-11 P-gp reporter qHTS against the NCATS DSHEA and TCM libraries (AID 1919977; active = well fitted curve in the direction sought with a large enough effect; also: 0% is about no effect). A digest of the protocol:
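CellTiter-Glo luminescence measured viability after ~72 h exposure (37C, 5% CO2) of KB-8-5-11 cervical adenocarcinoma cells overexpressing P-gp. Colchicine was omitted during assay. Substances were tested as titrations.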

The nature of assay [8]: Primary qHTS for inhibitors of MERS-S pseudo-typed particle cell entry (AID 1479149). Also: nearly all actives have a fitted effect of over 60% in size. Also: potency is read from the fitted curve at half-maximal effect. As to activity change, negative = inhibition: % is scaled to controls: 0 for no effect and ±100 for the full control effect. As to conditions: outcome: dose series up to 57.1 µM unless noted.
Assay [9] is described as follows: Cytotoxicity counterscreen for inhibitors of SARS-CoV-2 cell entry (AID 1645845). Also: nearly all actives have a fitted effect of over 50% in size. To be noted: outcome: dose series up to 57.1 µM unless noted. In a few lines:
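48 h compound treatment (after 1 h preincubation), HEK293-ACE2 cells, 37 C/5% CO2; ATP luminescence endpoint; normalized to cell wells and media blanks.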

A short description of assay [10]: Confirmatory qHTS to identify inhibitors of SARS-CoV-2 cell entry (AID 1645844). Also: potency is read from the fitted curve at half-maximal effect; nearly all actives have a fitted effect of over 45% in size. A digest of the protocol: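 Luminescence from a luciferase reporter, read 48 hr after pseudotyped-particle addition, gives entry signal, normalised to spike-bearing PP wells and bald PP lacking fusion protein wells. Cells are Expi293F stably expressing human ACE2, compound-pretreated 1 hr.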

Sequence of Nuclear receptor subfamily 1 group I member 3 (Homo sapiens) (Q14994 whole entry, looked up): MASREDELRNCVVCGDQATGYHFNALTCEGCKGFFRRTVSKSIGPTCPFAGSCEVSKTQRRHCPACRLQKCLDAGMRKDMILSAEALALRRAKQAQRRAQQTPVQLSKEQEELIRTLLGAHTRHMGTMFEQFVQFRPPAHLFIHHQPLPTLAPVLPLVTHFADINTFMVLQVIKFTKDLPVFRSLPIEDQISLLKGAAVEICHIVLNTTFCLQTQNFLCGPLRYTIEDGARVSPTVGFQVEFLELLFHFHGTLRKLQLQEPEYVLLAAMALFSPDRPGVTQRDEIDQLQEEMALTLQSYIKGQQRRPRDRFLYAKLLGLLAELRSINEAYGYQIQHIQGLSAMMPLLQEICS

Take `CCC[C@H](NC(=O)[C@@H]1[C@H]2CCC[C@H]2CN1C(=O)[C@@H](NC(=O)[C@@H](NC(=O)c1cnccn1)C1CCCCC1)C(C)(C)C)C(=O)C(=O)NC1CC1`: the Potency result in [1], in assay [2] and in [3] was “inactive” in each case. In addition, the activity change, negative = inhibition in [4] came to 0.184%.
Consider `C=C1CC[C@H](O)C/C1=C\C=C1/CCC[C@]2(C)[C@@H]([C@H](C)CCCC(C)C)CC[C@@H]12`, for which the Potency result in assay [1], in [2], in [6] and in assay [7] was “inactive” in each case. Moreover, in assay [5], the Potency was 24.1 µM (active).
On to `COc1cc2c(cc1O)CCN[C@]21CS[C@@H]2c3c(OC(C)=O)c(C)c4c(c3[C@H](COC1=O)N1[C@@H]2[C@H]2c3c(cc(C)c(OC)c3O)C[C@@H]([C@@H]1O)N2C)OCO4`, for which the activity change, negative = inhibition in assay [1] is -93.9% [at 11.4 µM] (inactive); in assay [8], -71.9% [at 11.4 µM] (inactive); in assay [4] it was -92.8% [at 11.3 µM]. In addition, the activity change, negative = cytotoxicity in assay [9] was -20.3% [at 11.3 µM] (inactive).
For `CC[C@@]1([C@@H]2O[C@@H]([C@H]3O[C@@](O)(CO)[C@H](C)C[C@@H]3C)C[C@@H]2C)CC[C@H]([C@]2(C)CCC3(C[C@H](O)[C@@H](C)[C@@H]([C@@H](C)[C@@H](OC)[C@H](C)C(=O)O)O3)O2)O1` (stereo partly drawn), the Potency result in [1] and in [3] was “inactive” throughout. For the same compound, in [8], the Potency was 1.12 µM (active).
As to `C=C[C@@H]1C[C@]1(NC(=O)[C@@H]1C[C@@H](Oc2ncc(OC)c3ccc(Cl)cc23)CN1C(=O)[C@@H](NC(=O)OC(C)(C)C)C(C)(C)C)C(=O)NS(=O)(=O)C1CC1`, the Potency result in assay [1], in [2] and in assay [3] was “inactive” throughout. Moreover, the Potency in assay [5] was 10.8 µM (active).
As for `CC1(COc2ccc(N3CCC(Oc4ccc(OC(F)(F)F)cc4)CC3)cc2)Cn2cc([N+](=O)[O-])nc2O1` (stereo not drawn), the Potency result in assay [1], in assay [2], in assay [3] and in assay [9] was “inactive” each time.
For `CN(C)C/C=C/C(=O)Nc1cc2c(Nc3ccc(F)c(Cl)c3)ncnc2cc1OC1CCOC1` (stereo not drawn), the Potency in assay [1] was 10 µM (active); in [8] it was 14.1 µM (active); in assay [3], 10 µM (active); in assay [4] it was 10 µM (active).
As for `COc1cc([C@@H]2c3cc4c(cc3C(O[C@@H]3O[C@@H]5CO[C@@H](c6cccs6)OC5[C@H](O)[C@H]3O)C3COC(=O)[C@@H]32)OCO4)cc(OC)c1O` (stereo partly drawn), the Potency is 1 µM (active) in [1], 0.0482 µM (active) in [10] and 0.0429 µM (active) in assay [5]. In addition, in assay [8], the Potency entry was “inactive”. In assay [4], the activity change, negative = inhibition was -95.7%.
For the compound `C=C1CC[C@H](O)CC1=C/C=C1\CCC[C@]2(C)[C@@H]([C@H](C)/C=C/[C@H](C)C(C)C)CC[C@@H]12`, the Potency entry in assay [1], in [2], in assay [3], in assay [6] and in [7] was “inactive” each time.
Consider `N#Cc1c(N2C[C@@H]3NCCO[C@H]3C2)c(F)cc2c(=O)c(C(=O)O)cn(C3CC3)c12`, for which the Potency entry in [1], in [2], in [3] and in assay [9] was “inactive” each time.
Turning to `COc1ccc(C=CC(=O)O)cc1`, the Potency result in assay [1], in [2], in assay [3] and in [9] was “inactive” throughout. For the same compound, in assay [4], the activity change, negative = inhibition is -10.2%.
Consider `C/C(O)=C(\C#N)C(=O)Nc1ccc(C(F)(F)F)cc1`, for which the Potency result in assay [1] and in [8] was “inactive” in each case.
With `CCCCCCCCCC(=O)OC1(c2ccc(Cl)cc2)CCN(CCCC(=O)c2ccc(F)cc2)CC1`, the Potency result in assay [1], in [2], in assay [3] and in [9] was “inactive” each time.
